For 13 compounds, growth results are on record in PubChem BioAssay (NCI).

This is part of a sample that, as a whole, favours compounds with a hit. Of some 83,000 tested, about 20% had one in any assay.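 The test compound was applied at a single concentration to cells in 96-well plates for 48 hours, and percent growth was recorded.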 Unmarked numbers belong to inactive results. Calls of active or inactive are those of the source. The calls were made as follows: active = growth percent below 10; inactive = the rest.

Test systems include NCI-H23 lung; NCI-H226 lung; NCI-H322M lung; HOP-62 NSCLC; NCI-H460 lung; HOP-92 NSCLC; NCI-H522 lung; A549/ATCC NSCLC; 786-0 renal; COLO 205 colon.
Common to all, as to assay: NCI-60 one-dose screen, 48 h (100 = growth as untreated, 0 = no growth, -100 = all killed)
What all share (conditions): 10 µM unless noted

In the case of `C[N+]1=C(/C=C/c2ccc(O)c3ncccc23)C(C)(C)c2ccccc21`, the growth with NCI-H23 lung was 80.1%; in the assay with NCI-H226 lung it was 15%; in the assay with NCI-H322M lung it was 97.4%; with HOP-62 NSCLC, 30%; in the assay on NCI-H460 lung, 32.8%; in the assay on HOP-92 NSCLC it was 87.1%. The growth in the assay with NCI-H522 lung was 51.9%; with A549/ATCC NSCLC it was 17.9%; with 786-0 renal it was 66.7%; in the assay on COLO 205 colon, 35.7%.

In the case of `CCOC(=O)NCCc1ccccc1`, the growth was 101% in the assay with NCI-H23 lung; 107% in the assay with NCI-H226 lung; 93.2% in the assay on NCI-H322M lung; 99.7% in the assay with HOP-62 NSCLC; 112% in the assay with NCI-H460 lung; 82% in the assay with HOP-92 NSCLC. In addition, the growth in the assay on NCI-H522 lung is 98.1%; in the assay on A549/ATCC NSCLC, 89.6%; in the assay with 786-0 renal, 112%; with COLO 205 colon it was 112%.

For `COc1ccc(-c2ncnc3c2ncn3CC#CCCl)cc1`, the growth is 59.1% in the assay with NCI-H23 lung; 56.5% in the assay on NCI-H226 lung; 92% in the assay on NCI-H322M lung; 77.5% in the assay on HOP-62 NSCLC; 67.8% with NCI-H460 lung; 9.39% (active) in the assay on HOP-92 NSCLC. Moreover, the growth with NCI-H522 lung was 49%; in the assay with A549/ATCC NSCLC, 60.1%; with 786-0 renal, 36.4%; with COLO 205 colon it was 80%.

Take `CCCCCCN1C(=O)/C(=c2\sc3n(c2=O)C2C(NN=3)N(CC)C(=O)N2CC)c2ccccc21` (stereo not given): the growth in the assay on NCI-H23 lung is 25.6%; with NCI-H226 lung it was -5.26% (active); in the assay on NCI-H322M lung it was 43.5%; in the assay with HOP-62 NSCLC, -1.75% (active); in the assay with NCI-H460 lung, -27.7% (active); in the assay with HOP-92 NSCLC, 37%. Also, the growth in the assay with NCI-H522 lung is -28.7% (active); in the assay on A549/ATCC NSCLC, -47.6% (active); in the assay on 786-0 renal, -67.2% (active); in the assay on COLO 205 colon it was 7.62% (active).

For `C=C1C(=O)O[C@H]2[C@H]1CC/C(COC(=O)CCC(=O)NCCOCCOCC(=O)Nc1ccc(OC)c(C(N)=O)c1O)=C\CC[C@@]1(C)O[C@@H]21`, the growth was 101% in the assay on NCI-H23 lung; 55.5% with NCI-H226 lung; 101% in the assay on NCI-H322M lung; 90.3% in the assay on HOP-62 NSCLC; 79.3% in the assay with NCI-H460 lung; 68.6% with HOP-92 NSCLC. Also, the growth with NCI-H522 lung is 26.5%; in the assay with A549/ATCC NSCLC, 91.4%; in the assay on 786-0 renal, 91.8%; in the assay on COLO 205 colon it was 63.7%.

Turning to `COc1cc(CCC[P+](c2ccccc2)(c2ccccc2)c2ccccc2)c(OC)c(OC)c1OC`, the growth in the assay on NCI-H23 lung was 77.9%; with NCI-H226 lung, 88.8%; in the assay with NCI-H322M lung, 83.3%; with HOP-62 NSCLC it was 82.1%; in the assay on NCI-H460 lung it was 82.2%; in the assay with HOP-92 NSCLC, 61.8%. In addition, the growth with NCI-H522 lung was 71.9%; in the assay on A549/ATCC NSCLC it was 78.2%; in the assay on 786-0 renal, 75.3%; in the assay with COLO 205 colon it was 105%.

Consider `COc1nc2ccccc2cc1-c1nc2c(cnn2-c2ccc(Br)cc2)c(=O)[nH]1`, for which the growth in the assay with NCI-H23 lung was 25.2%; in the assay on NCI-H226 lung, 39.7%; in the assay with NCI-H322M lung, 36.5%; with HOP-62 NSCLC, 24.4%; in the assay with NCI-H460 lung, 13.6%; in the assay with HOP-92 NSCLC, 39%. Further, the growth in the assay with NCI-H522 lung was 2.63% (active); with A549/ATCC NSCLC, 39.9%; with 786-0 renal it was 15.5%; with COLO 205 colon it was -50.2% (active).

`CN(C)CC#Cc1ccc2ncc(C#N)c(Nc3ccc(F)c(Cl)c3)c2c1`: the growth in the assay with NCI-H23 lung is 58.2%; in the assay with NCI-H226 lung, 60.8%; in the assay with NCI-H322M lung, 14.9%; in the assay on HOP-62 NSCLC, 67.8%; with NCI-H460 lung, 50.8%; in the assay on HOP-92 NSCLC, 56.1%. For the same compound, the growth in the assay with NCI-H522 lung was 45.3%; in the assay with A549/ATCC NSCLC it was 51%; in the assay on 786-0 renal, 49.4%; in the assay with COLO 205 colon, 71.3%.

With `CN1CCN(c2ccc(-c3cc4c(Nc5ccc(F)c(Cl)c5)ncnn4c3)cc2)CC1`, the growth in the assay on NCI-H23 lung was 96.2%; in the assay with NCI-H226 lung, 89%; in the assay on NCI-H322M lung it was 32.9%; in the assay with HOP-62 NSCLC, 103%; with NCI-H460 lung, 8.58% (active); with HOP-92 NSCLC it was 76.8%. The growth was 72.5% in the assay with NCI-H522 lung, 71.4% in the assay on A549/ATCC NSCLC, 89.6% in the assay on 786-0 renal and 37% with COLO 205 colon.

On to `O=C(Nc1ccc(Br)cc1F)c1cc(Br)ccc1O`, for which the growth in the assay on NCI-H23 lung was 0.13% (active); in the assay with NCI-H226 lung, -1.23% (active); in the assay on NCI-H322M lung, -4.81% (active); in the assay with HOP-62 NSCLC it was 13%; with NCI-H460 lung, 3.37% (active); with HOP-92 NSCLC, -14.6% (active). In addition, the growth was -7.77% (active) with NCI-H522 lung, 8.21% (active) with A549/ATCC NSCLC, 7.72% (active) in the assay on 786-0 renal and 85.6% in the assay with COLO 205 colon.

`O=c1n(Cc2ccc3ccccc3c2)ccn1Cc1ccc2ccccc2c1`: the growth in the assay on NCI-H23 lung was 91%; in the assay with NCI-H226 lung, 91.5%; in the assay with NCI-H322M lung it was 86.3%; in the assay with HOP-62 NSCLC, 66%; in the assay on NCI-H460 lung it was 85.7%; in the assay on HOP-92 NSCLC, 83.1%. The growth in the assay with NCI-H522 lung was 46.8%; in the assay with A549/ATCC NSCLC, 82.9%; in the assay with 786-0 renal, 95.8%; in the assay with COLO 205 colon, 96.1%.

Regarding `COc1ccc(N2C(=O)C(Oc3ccccc3)C2c2ccc(C)cc2)cc1` (stereo not given), the growth in the assay with NCI-H23 lung is 91%; in the assay with NCI-H226 lung, 114%; in the assay with NCI-H322M lung it was 103%; in the assay with HOP-62 NSCLC, 104%; in the assay with NCI-H460 lung, 103%; in the assay with HOP-92 NSCLC it was 66.8%. The growth with NCI-H522 lung is 94.2%; in the assay with A549/ATCC NSCLC it was 90.5%; in the assay on 786-0 renal it was 98.5%; with COLO 205 colon, 107%.

On to `COc1cc(/C=C/C(=O)/C=C/c2cc(OC)c3c(c2OC)OCO3)c(OC)c2c1OCO2`, for which the growth with NCI-H23 lung is 33.2%; in the assay with NCI-H226 lung, 73.9%; with NCI-H322M lung it was 56.8%; in the assay on HOP-62 NSCLC, 72.8%; in the assay with NCI-H460 lung it was 23.5%; in the assay on HOP-92 NSCLC, 74.1%. Besides, the growth is -15.5% (active) in the assay on NCI-H522 lung, 55.1% with A549/ATCC NSCLC, 29% with 786-0 renal and 13.3% in the assay with COLO 205 colon.
